Test results from PubChem BioAssay (NCATS).
Activity calls are given as the source filed them. Calls follow the shape of the dose curve; as a rule, active = well fitted activation curve with a large enough effect; inconclusive = small, poorly fitted or top-dose-only effect; inactive = flat fitted curve, though single readings scatter.

Assay: Cellular Toxicity (caspase-3) SK-N-SH (AID 661);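 also: cells exposed to compound for 16 hours; 0% = DMSO basal and 100% = 10 µM staurosporine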
Settings: SK-N-SH caspase-3 activation, qHTS, DMSO as zero, staurosporine as full; series mostly up to 91.7 µM; caspase-3 activation: at the top concentration
Procedure, shortened: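 Cells were seeded and incubated 5 hr at 37 °C, dosed with compound over a concentration range for 16 hr, then given Caspase-Glo 3/7 reagent for 1 hr at room temperature before luminescence reading.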

| SMILES | outcome | caspase-3 activation |
| --- | --- | --- |
| O=C(O)COc1ccc(Cl)cc1Cl | inactive | – |
| ClC1=C(Cl)C2(Cl)C3C4C=CC(C4)C3C1(Cl)C2(Cl)Cl (centres undefined) | – | 15.3% (inactive) |
| c1ccc(N=Nc2ccccc2)cc1 | – | -1.33% (inactive) |
| CCOCN(C(=O)CCl)c1c(C)cccc1CC | – | 8.77% (inactive) |
| CNC(=O)O/N=C/C(C)(C)SC | – | -2.44% (inactive) |
| CCNc1nc(Cl)nc(NC(C)C)n1 | – | 0.698% (inactive) |
| C=CCc1ccc(OC)cc1 | – | -1.74% (inactive) |
| ClC1=C(Cl)C2(Cl)C3C(Cl)C=CC3C1(Cl)C2(Cl)Cl (centres undefined) | – | 13% (inactive) |
| ClC1=C(Cl)C2(Cl)C3C4CC(C5OC45)C3C1(Cl)C2(Cl)Cl (centres undefined) | – | 22.6% (inactive) |
| ClC(Cl)=C(c1ccc(Cl)cc1)c1ccc(Cl)cc1 | inactive | – |
| CCc1cccc(CC)c1N(COC)C(=O)CCl | – | 3.03% (inactive) |
| C/C=C/c1ccc2c(c1)OCO2 | – | -1% (inactive) |
| C=CCc1ccc2c(c1)OCO2 | – | 0.355% (inactive) |
| COP(=S)(OC)Oc1ccc([N+](=O)[O-])cc1 | – | -0.168% (inactive) |
